Source: PubChem (The Scripps Research Institute Molecular Screening Center)
This is a sample that favours compounds with a hit; in the whole collection about 3.5% have one here.
FBW7 act: FBW7 E3 ligase activators, primary screen, biochemical, AlphaScreen, human; F-box/WD repeat-containing protein 7 (Homo sapiens), Q969H0; AlphaScreen FBW7–phospho-cyclin E peptide binding, activator screen; normalized activity (activation), % at 26.1 µM; 650,000 tested, 0.13% active; in the data active = normalized activity above about 1.9%;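 also: purified mutant Fbw7 with reduced substrate affinity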
MITF primary: MITF inhibitors, primary screen, biochemical, AlphaScreen, human; Microphthalmia-associated transcription factor (Homo sapiens), O75030; AlphaScreen MITF homodimerization, bead proximity signal; inhibition, % at 2.6 µM; 650,000 tested, 0.91% active; AID 1259374, 2018; in the data active = inhibition above about 50%
TEAD-YAP block: TEAD-YAP interaction inhibition, primary screen, TEAD-YAP interaction inhibitor project, luminescence, HEK-TIYL cells; TEAD-Gal4/YAP UAS-luciferase luminescence; 640,000 tested, 1.4% active; inhibition, % at 9.12 µM; in the data active = inhibition above about 32%
GPR151 ag: activators of human GPR151, primary screen, cell-based, PathHunter beta-arrestin, luminescence; activation, % at 11.2 µM; PathHunter beta-arrestin GPR151 cells; 650,000 tested, 1% active; AID 1508602, 2020; in the data active = activation above about 4.9%
Target sequence (Q8TDV0 whole entry, looked up): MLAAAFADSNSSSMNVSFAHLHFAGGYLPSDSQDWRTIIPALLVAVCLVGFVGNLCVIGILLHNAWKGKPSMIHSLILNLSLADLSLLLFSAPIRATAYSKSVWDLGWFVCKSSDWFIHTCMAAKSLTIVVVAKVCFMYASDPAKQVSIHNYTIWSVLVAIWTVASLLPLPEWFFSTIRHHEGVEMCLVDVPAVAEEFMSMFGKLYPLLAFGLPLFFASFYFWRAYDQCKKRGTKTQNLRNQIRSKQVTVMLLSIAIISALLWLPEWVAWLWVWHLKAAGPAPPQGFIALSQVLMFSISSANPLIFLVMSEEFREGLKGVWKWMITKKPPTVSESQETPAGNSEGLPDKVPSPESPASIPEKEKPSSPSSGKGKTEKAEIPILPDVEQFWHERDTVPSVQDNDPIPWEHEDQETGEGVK
MITF inh conf: MITF inhibitors, retest of hits, confirmation, biochemical, AlphaScreen, triplicate; shares compounds with MITF primary; AlphaScreen MITF homodimerization, biotin/His-MITF beads; inhibition, % at 2.6 µM; 4,700 tested, 16% active;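 active = inhibition above a cutoff derived from the DMSO control wells, cut at about 28% in these data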;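 also: inhibitors lower the bead chemiluminescence by keeping MITF from dimerizing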
AS interf DR: AlphaScreen optical interference compounds, dose response, counter-screen, biochemical, HTS; 480 tested, 6% active; shares compounds with MITF primary; AlphaScreen optical interference counterscreen, cell-free; IC50, µM; call rule not given here
AS interf ctr: AlphaScreen optical interference compounds, counter-screen for MITF inhibitor project, biochemical, triplicate. shares compounds with MITF primary. LysRS AlphaScreen counterscreen, signal interference. inhibition, % at 2.6 µM. 4,700 tested, 7.6% active;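 active = inhibition above a cutoff derived from the DMSO control wells, cut at about 30% in these data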
A number is an active result; - = inactive; . = no result given.

SMILES	FBW7 act	MITF primary	TEAD-YAP block	GPR151 ag	MITF inh conf	AS interf ctr	others
CCN(CC)S(=O)(=O)c1ccc(C(=O)Nc2nc(-c3ccc(C)cc3C)cs2)cc1	-	-	-	-	.	.
O=C(CCCCn1c(=O)[nH]c2ccsc2c1=O)NC1CCCCC1	-	-	-	-	.	.
CC(=O)NC1(c2ccccc2)CCN(C(=O)N2CCOCC2)CC1	-	82	-	-	-	-
COc1ccc(-n2cc(-c3ccccc3)nc2SCC(=O)NCCc2ccccc2)cc1	-	-	-	-	.	.
COc1ccc2nc(CN3CCN(C(=O)C4CC4)CC3)[nH]c2c1	-	68	-	-	-	-
CCC(=O)Nc1ccccc1C(=O)OCC(=O)c1cccc([N+](=O)[O-])c1	-	56	-	-	-	-
N#Cc1ccccc1CNCc1ccc(Cl)cc1	-	52	-	-	-	-
CN1CCN(Cc2cccc(Oc3ccccc3)c2)CC1	-	-	-	-	.	.
CCc1ccc(CN2CCN(Cc3ccc(OC)cc3OC)CC2)cc1	-	66	-	-	-	-
Cc1ccc(OCC(=O)Nc2ccccc2Sc2ncnc3sc4c(c23)CCCC4)cc1	-	-	-	-	.	.
O=C(NCCN1CCN(c2cccc(Cl)c2)CC1)Nc1ccccc1	-	-	-	-	.	.
O=C(CN1CCN(Cc2nc3ccccc3[nH]2)CC1)N1CCCc2ccccc21	-	91	-	-	-	-
CCCc1[nH]n(-c2nc3ccccc3s2)c(=O)c1C(C)=Nc1cc(Cl)ccc1O	-	-	-	-	.	.
COc1ccc(CN2CCN(Cc3ccc4c(c3)OCO4)CC2)c(OC)c1OC	-	79	-	-	-	-
COc1cccc(S(=O)(=O)N(CC2CC2)C2CCN(c3nc(C)cc(C)n3)CC2)c1	-	-	-	-	.	.
CCOC(=O)CCCN(Cc1ccc(F)cc1)S(=O)(=O)c1ccc(F)c(C)c1	-	-	-	-	.	.
CCN1CCN(CC(=O)N/N=C/c2ccc(Cl)c(Cl)c2)CC1	-	68	-	-	-	-
COc1ccc(-c2ccc(N)cc2)cc1	-	-	-	-	.	.
C/C(=N\N1CCN(Cc2ccc(C)cc2C)CC1)c1ccccc1O	-	-	-	-	.	.
CCCCOc1ccc(NC(=O)CC)cc1	-	-	-	-	.	.
CCN(c1ccccc1)c1c([N+](=O)[O-])ccc2nonc12	-	66.0	-	-	59.4	54.5
Nc1c(-c2ccc(F)cc2)nc2sccn12	-	-	-	-	.	.
CC(=O)c1cccc(-c2nc(NCc3ccccc3)c3ncn(-c4ccsc4)c3n2)c1	-	-	-	-	.	.
CC(Nc1ccccc1)C(=O)N1CCc2ccccc21 (configuration not stated)	-	-	-	-	.	.
CC[C@H](C)[C@@H]1NC(=O)[C@H]2CN(C(=O)NC3CCCCC3)CCN2C1=O	-	74	-	-	70	-	AS interf DR=-
SMILES	FBW7 act	MITF primary	TEAD-YAP block	GPR151 ag	MITF inh conf	AS interf ctr	others
O=C(CN1CCCC1)Nc1c2c(nc3ccccc13)N(Cc1ccccc1)CC2	-	-	-	-	.	.
Cn1c(COc2cccc3cccnc23)nnc1SCC(=O)c1ccc(Cl)cc1Cl	-	-	-	-	.	.
COc1ccc(C)cc1NC1CCCCC1	-	77	-	-	-	-
COc1cccc(CNCC(=O)NCc2ccc3c(c2)OCO3)c1	-	60	-	-	-	-
CC(=O)c1cccc(-c2nc(C)cc(Nc3ccc(N4CCOCC4)cc3)n2)c1	-	-	-	-	.	.
Cc1ccc2nc(NS(=O)(=O)c3ccc(O)c(C(=O)O)c3)sc2c1	-	65	-	-	-	-
COc1cc(CN2CCN(Cc3ccccc3F)CC2)cc2c1OCO2	-	81	-	-	-	-
COc1ccc(C)cc1NC(=O)C(C(C)C)N1C(=O)c2ccccc2C1=O (configuration not stated)	-	70.7	-	-	-	-
O=C(Cc1cccs1)N1CCN(c2ccc(-c3ccccn3)nn2)CC1	-	68.2	-	-	51.4	100.5
NNC(=O)C(Cc1ccccc1)NC(=O)OCc1ccccc1 (configuration not stated)	-	-	-	-	.	.
C/C(=N\NC(=O)c1ccc(Br)o1)c1cccs1	-	-	-	-	.	.
CCCNc1nc(Nc2cc(OC)c(OC)c(OC)c2)nc2c1ncn2C(C)C	-	-	-	-	.	.
N#C/C(=C\c1ccc(-c2ccccc2C(=O)O)o1)C(=O)NCc1ccco1	-	75.9	-	-	63.9	-	AS interf DR=-
CCN(CC)CC(=O)NC(C)c1ccccc1 (configuration not stated)	-	-	-	-	.	.
CCN1CCN(C(c2ccc(C)cc2)c2nnnn2C(C)(C)CC)CC1 (configuration not stated)	-	52	-	-	-	-
O=C1N[C@H](Cc2ccc(O)cc2)C(=O)N2CCN(C(=O)NCc3ccccc3)C[C@H]12	-	75	-	-	72	-	AS interf DR=-
C=CCN1C(=Nc2cccnc2)SCC1(O)c1ccc(C)cc1 (configuration not stated)	-	-	-	-	.	.
CC1CCN(C2CCN(Cc3ccc([N+](=O)[O-])cc3)CC2)CC1	-	60	-	-	-	-
Cc1ccc(OCCCCn2cncn2)c(I)c1	-	-	-	-	.	.
O=C(Nc1ccc(Br)cc1)Nc1cccc(Cl)c1	-	57	-	-	-	-
CCOC(=O)c1cnc2ccc(C)cc2c1NCCN1CCOCC1	-	-	-	-	.	.
CCN(CC)CC(=O)Nc1cccc(C(F)(F)F)c1	-	-	-	-	.	.
COc1cc(OC)cc(C(=O)N2CCN(Cc3ccccc3OC)CC2)c1	-	61	-	-	-	-
Cc1ccc(C(=O)Nn2c(-c3ccc(C)c(C)c3)nc3ccccc3c2=O)cc1C	-	-	-	-	.	.
